The source made the active and inactive calls. The calls were made as follows: active = hit-call score of the fitted dose curve at least 0.9, where 1 is the maximum; inactive = score below 0.9.

This note sets out measurements from PubChem BioAssay (EPA / NIEHS).

Settings in all cases: mRNA level, 48 h; actives raise or lower the signal
Read-out in assay [1]: Alkaline Phosphatase, Placental (ALPP) gene, ALPP (gene 250)
Nature of the assay: LTEA_HepaRG_ALPP: Life Technologies and Expression Analysis (LTEA) Assay for Alkaline Phosphatase, Placental (ALPP) gene using HepaRG (AID 2283468). The essentials:
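ALPP transcript level, measured by qRT-PCR and normalized to three housekeeping genes (ACTB, GAPDH, POLR2A), after 48 h dosing of differentiated HepaRG in serum-free induction medium. Top concentration 100 uM with half-log dilutions (8 points, 0.5% DMSO, duplicates); bidirectional fitting relative to DMSO.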

Read-out in assay [2]: Bcl-2 (BAD) gene, BAD (gene 572)
Nature of the assay: LTEA_HepaRG_BAD: Life Technologies and Expression Analysis (LTEA) Assay for Bcl-2 (BAD) gene using HepaRG (AID 2283469). The essentials:
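Differentiated human HepaRG cells in serum-free induction medium were exposed in duplicate for 48 h to eight concentrations (top 100 uM, half-log steps, 0.5% DMSO). BAD mRNA was quantified by qRT-PCR normalised to ACTB, GAPDH and POLR2A, with bidirectional fitting versus DMSO.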

Read-out in assay [3]: Bcl-2 (BAX) gene, BAX (gene 581)
Kind of assay: LTEA_HepaRG_BAX: Life Technologies and Expression Analysis (LTEA) Assay for Bcl-2 (BAX) gene using HepaRG (AID 2283470). A digest of the protocol: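 Differentiated HepaRG cells exposed 48 h in serum-free induction medium, eight half-log concentrations from 100 uM, in duplicate, 0.5% DMSO vehicle. BAX mRNA by TaqMan qRT-PCR, normalised to ACTB, GAPDH and POLR2A.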

Read-out in assay [4]: adenosine kinase (ADK) gene, ADK (gene 132)
Kind of assay: LTEA_HepaRG_ADK: Life Technologies and Expression Analysis (LTEA) Assay for adenosine kinase (ADK) gene using HepaRG (AID 2283471). A digest of the protocol:
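Following 48 h exposure of HepaRG cells in 0.5% DMSO (top concentration 100 uM, duplicate wells), ADK mRNA induction or suppression was measured by qRT-PCR, normalised to ACTB/GAPDH/POLR2A, and fitted bidirectionally relative to vehicle.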

Read-out in assay [5]: Alpha-fetoprotein (AFP) gene, AFP (gene 174)
Kind of assay: LTEA_HepaRG_AFP: Life Technologies and Expression Analysis (LTEA) Assay for Alpha-fetoprotein (AFP) gene using HepaRG (AID 2283472). A digest of the protocol:
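Differentiated human HepaRG cells exposed 48 h in serum-free induction medium, 8-point half-log series from 100 uM in 0.5% DMSO, duplicate. AFP mRNA by qRT-PCR, normalized to ACTB, GAPDH, POLR2A; bidirectional fit vs DMSO.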

Read-out in a further assay: BCL2L11 (gene 10018)
Nature of the assay: LTEA_HepaRG_BCL2L11: Life Technologies and Expression Analysis (LTEA) Assay for Bcl-2 (BCL2L11) gene using HepaRG (AID 2283473). A digest of the protocol: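 BCL2L11 transcript levels are measured by Fluidigm qRT-PCR, normalized to three housekeeping genes. HepaRG cultures were plated 48 h, then treated 48 h with test chemical (top 100 uM, half-log, 0.5% DMSO vehicle); curves were fitted bidirectionally against DMSO.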

Read-out in assay [6]: Apolipoprotein A-V (APOA5) gene, APOA5 (gene 116519)
Kind of assay: LTEA_HepaRG_APOA5: Life Technologies and Expression Analysis (LTEA) Assay for Apolipoprotein A-V (APOA5) gene using HepaRG (AID 2283474). A digest of the protocol:
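APOA5 transcript levels were quantified by qRT-PCR, normalized to three housekeeping genes, after 48 h chemical treatment of HepaRG cells (8 points, 100 uM maximum, half-log steps, 0.5% DMSO). Curves fitted in both directions against vehicle.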

Read-out in assay [7]: Apoptosis regulator Bcl-2 (Homo sapiens) (UniProt P10415)
Nature of the assay: LTEA_HepaRG_BCL2: Life Technologies and Expression Analysis (LTEA) Assay for Bcl-2 gene using HepaRG (AID 2283475). The essentials: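 Differentiated human HepaRG cells in serum-free induction medium exposed 48 h, in duplicate, to 8-point half-log series from 100 uM in 0.5% DMSO. BCL2 mRNA by qRT-PCR (TaqMan/Fluidigm), normalized to ACTB, GAPDH, POLR2A; bidirectional fit against DMSO.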

Read-out in assay [8]: Bcl-2 (BID) gene, BID (gene 637)
Nature of the assay: LTEA_HepaRG_BID: Life Technologies and Expression Analysis (LTEA) Assay for Bcl-2 (BID) gene using HepaRG (AID 2283476). The essentials: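 Gene expression by qRT-PCR in HepaRG cells after 48 h exposure, duplicate wells, eight half-log concentrations topping at 100 uM in 0.5% DMSO. Normalized to ACTB, GAPDH, POLR2A; bidirectional fitting relative to DMSO.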

Read-out in a further assay: Caspase-3 (Homo sapiens) (UniProt P42574)
Kind of assay: LTEA_HepaRG_CASP3: Life Technologies and Expression Analysis (LTEA) Assay for cysteine-aspartic acid protease (CASP3) using HepaRG (AID 2283477). The essentials: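 Expression of CASP3 was quantified by TaqMan qRT-PCR against three housekeeping genes (ACTB, GAPDH, POLR2A), bidirectionally versus 0.5% DMSO. HepaRG cultures received compounds in duplicate, top 100 uM with half-log steps, for 48 h in serum-free induction medium.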

Read-out in assay [9]: Cytochrome P450 (CYP24A1), CYP24A1 (gene 1591)
Kind of assay: LTEA_HepaRG_CYP24A1: Life Technologies and Expression Analysis (LTEA) Assay for Cytochrome P450 (CYP24A1) using HepaRG (AID 2283478). The essentials:
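mRNA of CYP24A1 quantified by TaqMan qRT-PCR (ACTB/GAPDH/POLR2A normalization) after 48 h chemical exposure of HepaRG cells, top concentration 100 uM, half-log steps, 0.5% DMSO vehicle, duplicates. Curves fitted bidirectionally against DMSO baseline.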

Read-out in assay [10]: Cytochrome P450 (CYP1A2), CYP1A2 (gene 1544)
Kind of assay: LTEA_HepaRG_CYP1A2: Life Technologies and Expression Analysis (LTEA) Assay for Cytochrome P450 (CYP1A2) using HepaRG (AID 2283479). The essentials:
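CYP1A2 transcript measured by TaqMan qRT-PCR against three housekeeping genes after 48-hour chemical exposure of HepaRG cells. Eight-point half-log series topping at 100 uM in 0.5% DMSO, duplicates; gain or loss fitted relative to vehicle.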

Read-out in assay [11]: cysteine-aspartic acid protease (CASP8), CASP8 (gene 841)
Kind of assay: LTEA_HepaRG_CASP8: Life Technologies and Expression Analysis (LTEA) Assay for cysteine-aspartic acid protease (CASP8) using HepaRG (AID 2283480). The essentials:
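Differentiated human HepaRG cells, plated 48 h then switched to serum-free induction medium, were exposed in duplicate for 48 h to 8 half-log concentrations up to 100 uM in 0.5% DMSO. CASP8 mRNA was quantified by qRT-PCR, normalized to ACTB/GAPDH/POLR2A.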

Read-out in assay [12]: Cytochrome P450 (CYP2B6), CYP2B6 (gene 1555)
Kind of assay: LTEA_HepaRG_CYP2B6: Life Technologies and Expression Analysis (LTEA) Assay for Cytochrome P450 (CYP2B6) using HepaRG (AID 2283481). The essentials: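 CYP2B6 transcript level quantified by qRT-PCR against three housekeeping genes, fitted bidirectionally relative to DMSO. HepaRG cultures received chemicals for 48 h, 8-point half-log series from 100 uM in 0.5% DMSO, duplicate wells, serum-free induction medium.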

Read-out in assay [13]: Cytochrome P450 2C19 (Homo sapiens) (UniProt P33261)
Nature of the assay: LTEA_HepaRG_CYP2C19: Life Technologies and Expression Analysis (LTEA) Assay for CYP2C19 using HepaRG (AID 2283482). A digest of the protocol: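 CYP2C19 transcript levels by qRT-PCR, normalized to three housekeeping genes, in HepaRG cells after 48 h chemical exposure. Eight-point half-log series topping at 100 uM, 0.5% DMSO vehicle. Increases and decreases both fitted against DMSO.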

Read-out in a further assay: CYP2C8 (gene 1558)
Nature of the assay: LTEA_HepaRG_CYP2C8: Life Technologies and Expression Analysis (LTEA) Assay for CYP2C8 using HepaRG (AID 2283483). The essentials: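 Differentiated human HepaRG cells were exposed for 48 h in serum-free induction medium to eight half-log concentrations up to 100 uM in 0.5% DMSO, in duplicate. CYP2C8 mRNA was measured by TaqMan qRT-PCR, normalized to ACTB, GAPDH and POLR2A, and fitted bidirectionally against DMSO.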

Read-out in the next assay: CYP2C9 (gene 1559)
Nature of the assay: LTEA_HepaRG_CYP2C9: Life Technologies and Expression Analysis (LTEA) Assay for CYP2C9 using HepaRG (AID 2283484). A digest of the protocol: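 Differentiated human HepaRG cells were exposed 48 h in serum-free induction medium to eight half-log concentrations up to 100 uM in 0.5% DMSO. CYP2C9 mRNA was measured by qRT-PCR, normalized to ACTB, GAPDH and POLR2A, and fitted bidirectionally against DMSO.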

Read-out in another assay: CYP2E1 (gene 1571)
Kind of assay: LTEA_HepaRG_CYP2E1: Life Technologies and Expression Analysis (LTEA) Assay for CYP2E1 using HepaRG (AID 2283485). A digest of the protocol:
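HepaRG cells, plated 48 h, then exposed 48 h in serum-free induction medium to eight half-log concentrations from 100 uM in 0.5% DMSO, duplicate. CYP2E1 mRNA by qRT-PCR, normalized to ACTB/GAPDH/POLR2A; bidirectional fit versus DMSO.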

Read-out in another assay: CYP4A11 (gene 1579)
Kind of assay: LTEA_HepaRG_CYP4A11: Life Technologies and Expression Analysis (LTEA) Assay for CYP4A11 using HepaRG (AID 2283486). The essentials: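 Readout is CYP4A11 transcript level by qRT-PCR, normalized to three housekeeping genes and fitted bidirectionally against 0.5% DMSO. Human HepaRG cells were treated 48 h, in duplicate, with an 8-point half-log series topping at 100 uM.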

Read-out in assay [14]: Cytochrome P450 3A4 (Homo sapiens) (UniProt P08684)
Kind of assay: LTEA_HepaRG_CYP3A4: Life Technologies and Expression Analysis (LTEA) Assay for CYP3A4 using HepaRG (AID 2283487). The essentials: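 In a human hepatic line (HepaRG), duplicate wells were treated 48 h with up to 100 uM chemical in half-log dilutions. Endpoint: CYP3A4 mRNA induction or loss relative to 0.5% DMSO vehicle, by qRT-PCR.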

Chain of Caspase-3 (Homo sapiens) (P42574 whole entry, looked up): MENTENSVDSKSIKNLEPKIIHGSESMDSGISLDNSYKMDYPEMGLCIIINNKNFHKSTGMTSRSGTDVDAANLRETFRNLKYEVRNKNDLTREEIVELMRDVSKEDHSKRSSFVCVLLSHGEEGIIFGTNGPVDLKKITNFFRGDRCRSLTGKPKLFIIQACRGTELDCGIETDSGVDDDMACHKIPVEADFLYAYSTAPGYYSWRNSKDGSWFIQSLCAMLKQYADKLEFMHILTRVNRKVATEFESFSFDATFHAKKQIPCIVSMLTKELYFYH
Chain of Apoptosis regulator Bcl-2 (Homo sapiens) (P10415 whole entry, looked up): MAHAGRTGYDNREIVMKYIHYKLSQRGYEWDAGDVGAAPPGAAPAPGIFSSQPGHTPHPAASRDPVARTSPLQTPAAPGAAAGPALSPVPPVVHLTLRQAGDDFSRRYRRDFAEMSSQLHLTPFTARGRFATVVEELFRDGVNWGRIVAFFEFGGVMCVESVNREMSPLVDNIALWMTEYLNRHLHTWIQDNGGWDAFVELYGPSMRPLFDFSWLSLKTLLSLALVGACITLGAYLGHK
Chain of Cytochrome P450 2C19 (Homo sapiens) (P33261 whole entry, looked up): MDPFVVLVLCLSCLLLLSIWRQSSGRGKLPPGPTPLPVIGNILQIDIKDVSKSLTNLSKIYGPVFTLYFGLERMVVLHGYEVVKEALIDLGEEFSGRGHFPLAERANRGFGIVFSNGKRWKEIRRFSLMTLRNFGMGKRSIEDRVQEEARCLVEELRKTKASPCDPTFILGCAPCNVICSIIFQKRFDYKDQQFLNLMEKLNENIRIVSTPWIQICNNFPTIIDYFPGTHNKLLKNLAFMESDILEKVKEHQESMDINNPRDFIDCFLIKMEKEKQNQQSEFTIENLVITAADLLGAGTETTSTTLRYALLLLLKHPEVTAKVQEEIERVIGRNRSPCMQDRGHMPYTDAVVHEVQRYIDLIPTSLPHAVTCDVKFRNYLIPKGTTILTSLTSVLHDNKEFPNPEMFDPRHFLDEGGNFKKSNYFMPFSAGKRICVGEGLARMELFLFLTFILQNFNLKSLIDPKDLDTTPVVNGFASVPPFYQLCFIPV
Chain of Cytochrome P450 3A4 (Homo sapiens) (P08684 whole entry, looked up): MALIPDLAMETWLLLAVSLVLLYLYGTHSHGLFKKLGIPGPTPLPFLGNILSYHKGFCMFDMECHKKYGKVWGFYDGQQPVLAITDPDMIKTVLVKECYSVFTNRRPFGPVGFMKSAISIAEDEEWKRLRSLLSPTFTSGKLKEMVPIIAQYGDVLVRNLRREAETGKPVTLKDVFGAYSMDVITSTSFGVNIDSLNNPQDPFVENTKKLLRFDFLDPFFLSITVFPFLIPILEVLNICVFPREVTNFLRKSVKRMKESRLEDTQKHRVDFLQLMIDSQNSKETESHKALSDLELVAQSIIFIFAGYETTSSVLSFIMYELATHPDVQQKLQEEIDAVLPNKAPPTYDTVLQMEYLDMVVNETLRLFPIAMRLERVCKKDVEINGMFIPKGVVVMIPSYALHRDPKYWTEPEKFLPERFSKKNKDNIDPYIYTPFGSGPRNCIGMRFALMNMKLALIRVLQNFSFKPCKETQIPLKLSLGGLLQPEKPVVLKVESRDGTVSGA

On to `CCOP(=S)(Oc1cnc(C(C)(C)C)nc1)OC(C)C` (stereo not given), for which the outcome (in assay [1]; in assay [2]; in assay [3]; in [4]; in the assay with BCL2L11 (gene 10018); in [6]) was inactive. Also, the call (in assay [7]; in [8]; in the assay with Caspase-3 (Homo sapiens); in assay [9]; in assay [10]; in assay [11]) was inactive. Also, the result with CYP2C8 (gene 1558) and in the assay with CYP2C9 (gene 1559) was inactive. The AC50 in assay [5] was 19.4 µM (active); in [12] it was 4.96 µM (active); in assay [13], 11.5 µM (active); in the assay with CYP2E1 (gene 1571), 26.8 µM (active); with CYP4A11 (gene 1579), 50 µM (active); in assay [14] it was 13.9 µM (active).
As for `Cc1cc(C2CC2)nc(Nc2ccccc2)n1`, the molecule was classed as inactive (in assay [1]; in assay [2]; in assay [3]; in assay [4]; in assay [5]; in the assay with BCL2L11 (gene 10018)). Also, the result (in assay [6]; in [7]; in assay [8]; in the assay with Caspase-3 (Homo sapiens); in assay [9]; in [11]) was inactive. In addition, the result (in assay [13]; with CYP2C8 (gene 1558); with CYP2C9 (gene 1559); with CYP2E1 (gene 1571); in the assay with CYP4A11 (gene 1579); in assay [14]) was inactive. Moreover, the AC50 in assay [10] was 91.5 µM (active); in [12], 18 µM (active).
In the case of `CCOC(=O)CC(SP(=O)(OC)OC)C(=O)OCC` (stereo not given), the call (in assay [1]; in assay [2]; in [3]; in assay [4]; in [5]; with BCL2L11 (gene 10018)) was inactive. The molecule was classed as inactive (in [6]; in assay [7]; in assay [8]; with Caspase-3 (Homo sapiens); in assay [9]; in assay [10]). In addition, the molecule was classed as inactive (in [11]; in assay [13]; with CYP2C8 (gene 1558); with CYP2C9 (gene 1559); with CYP4A11 (gene 1579); in assay [14]). For the same molecule, the AC50 in [12] is 50 µM (active); in the assay with CYP2E1 (gene 1571), 25.1 µM (active).
